The values that follow come from PubChem BioAssay (Tox21).

Inconclusive results are not listed. A call without a number means that no potency is given here. More than one record can exist for a structure, and the calls need not agree. Calls of active or inactive are those of the source. Calls come from the whole dose curve.

A short description of this test: p53 small molecule agonists, cell-based qHTS assay with rat liver microsomes: qHTS cell viability counter screen (AID 1963580). Note: nearly all actives have a fitted effect of over 45% in size. Summed up: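 HCT-116 p53RE-bla, 4,000 cells/well, 5 h pre-incubation; cpd + rat liver microsomes 0.5 mg/mL + NADPH 0.5 mg/mL (final); 16 h, 37 C; CellTiter-Glo, 30 min RT; luminescence.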
Potency is the fitted concentration of half-maximal effect.

Turning to `CO[C@@H]1[C@@H](O[C@@H]2O[C@H](C)[C@@H](O[C@H]3C[C@@](C)(O)[C@@H](O)[C@H](C)O3)[C@H](N(C)C)[C@H]2O)[C@@H](CC=O)C[C@@H](C)[C@@H](O[C@@H]2CC[C@H](N(C)C)[C@@H](C)O2)/C=C/C=C/C[C@@H](C)OC(=O)C[C@H]1OC(C)=O`, the Potency entry is “inactive”.

As to `CC(C)OC(=O)CCCCC(=O)OC(C)C`, the Potency result is “inactive”.

Take `CN1CCCC1=O`: the Potency result is “inactive”.

Regarding `CCCCCC(=O)CC`, the Potency entry is “inactive”.

In the case of `CCCCc1ccc(Cl)cc1`, the Potency result was “inactive”.

In the case of `Nc1c(NC/C=C\COc2cc(CN3CCCCC3)ccn2)c(=O)c1=O`, the activity change, negative = cytotoxicity was 1.94% [at 13.5 µM] (inactive).

For the compound `C=CCOCC(CC)(CO)COCC=C`, the Potency result was “inactive”.

Turning to `CCCC(=O)CC`, the Potency entry was “inactive”.

As to `CC[N+](C)(C)c1cccc(O)c1`, the Potency result is “inactive”.

On to `NC(=O)N[C@@H](CCC(=O)O)C(=O)O`, for which the Potency result is “inactive”.

For `O=C(CCNNC(=O)c1ccncc1)NCc1ccccc1`, the Potency entry was “inactive”.

On to `CC(=O)Oc1ccccc1C(=O)Nc1ncc([N+](=O)[O-])s1`, for which the Potency is 41.6 µM (active) and inactive.

Take `O=P(O)(OCc1ccccc1)OCc1ccccc1`: the Potency result is “inactive”.

`Cc1c(O)cccc1C(=O)N[C@@H](CSc1ccccc1)[C@H](O)CN1C[C@H]2CCCC[C@H]2C[C@H]1C(=O)NC(C)(C)C`: the Potency entry was “inactive”.

Consider `O=S(=O)(O)CO`, for which the Potency entry was “inactive”.

`CCC(C)CO` (stereo unspecified): the Potency entry was “inactive”.

In the case of `NCCOCCN`, the Potency result was “inactive”.

In the case of `NC(=O)c1ccc([N+](=O)[O-])cc1`, the Potency entry is “inactive”.

For `O=C(O)CCCCCC(=O)O`, the Potency result is “inactive”.

`CC(C)(O)C#CC(C)(C)O`: the Potency result was “inactive”.

`OC1OC[C@@H](O)[C@H](O)[C@H]1O` (stereo partly specified): the Potency result is “inactive”.

For `ClCCCl`, the Potency result was “inactive”.

As to `CC(O)C(C)O` (stereo unspecified), the Potency entry was “inactive”.

Turning to `CC1CC(OC(=O)c2ccccc2O)CC(C)(C)C1` (stereo unspecified), the Potency entry was “inactive”.

As for `CCCOCCOCCO`, the Potency entry is “inactive”.

As to `O=C[C@H](O)[C@H](O)[C@H](O)CO`, the Potency result was “inactive”.

For the compound `O=C(O)c1cc(O)c(O)c(O)c1`, the Potency entry was “inactive”.

Turning to `CN(C)c1ccc(Cc2ccc(N(C)C)cc2)cc1`, the Potency entry was “inactive”.

As for `COc1nc(C)nc(NC(=O)NS(=O)(=O)c2ccccc2OCCCl)n1`, the Potency entry was “inactive”.

Consider `CC(=O)O[C@H](CC(=O)[O-])C[N+](C)(C)C`, for which the Potency entry is “inactive”.

As for `[O]=[Zr]`, the Potency entry was “inactive”.

As to `O=C(O)Cc1ccc(CCNS(=O)(=O)c2ccc(Cl)cc2)cc1`, the Potency result was “inactive”.

In the case of `Cc1cc(C)c(S(=O)(=O)O)cc1N=Nc1cc(S(=O)(=O)O)c2ccccc2c1O`, the Potency result is “inactive”.

Regarding `C=COCCOCCOCCOC=C`, the Potency result is “inactive”.

For the compound `CCCCCCCCCCCCCCCC(=O)NCCO`, the Potency entry was “inactive”.

As to `CCCCCCCCCCCC(=O)OC[C@@H](O)[C@H]1OC[C@H](OCCO)[C@H]1OCCO`, the Potency result is “inactive”.

As to `COc1ccc2cc1Oc1cc3c(cc1OC)CC[N+](C)(C)[C@H]3Cc1ccc(cc1)Oc1c(OC)c(OC)cc3c1[C@@H](C2)[N+](C)(C)CC3`, the Potency entry was “inactive”.

Turning to `CCCCC(CC)COC(=O)CCCCCCCC(=O)OCC(CC)CCCC` (stereo unspecified), the Potency result was “inactive”.

For `NCCN1CCNC1=O`, the Potency entry was “inactive”.

Take `C[n+]1ccn(Cc2ccccc2)c1`: the Potency result is “inactive”.

Turning to `N=c1nc(N2CCCCC2)cc(N)n1O`, the Potency result is “inactive”.

Consider `COc1cc(C(=O)N2CCOCC2)cc(OC)c1OC`, for which the Potency entry was “inactive”.

Take `C=COCCCC`: the Potency entry was “inactive”.

For `CCOC(=S)SSC(=S)OCC`, the Potency entry was “inactive”.

Take `CCCCCCCCCCCCI`: the Potency result is “inactive”.

For the compound `Cc1ccccc1OCC1CO1` (stereo unspecified), the Potency entry is “inactive”.

Consider `CC(=O)N[C@@H](Cc1ccc(O)cc1)C(=O)O`, for which the Potency entry was “inactive”.

Turning to `N#[N+]c1ccc2c(S(=O)(=O)[O-])cccc2c1O`, the Potency entry is “inactive”.

Turning to `CC[C@H](c1ccc(O)cc1)[C@@H](CC)c1ccc(O)cc1`, the Potency entry is “inactive”.

Regarding `COc1ccc(NC(C)=O)cc1`, the Potency result is “inactive”.

As for `CCC(=O)OC/C=C(\C)CCC=C(C)C`, the Potency result is “inactive”.

Turning to `CC1(C)[C@@H]2CC[C@@]1(C)[C@H](O)C2`, the Potency result is “inactive”.

In the case of `CCC(C)(C)C1CCCCC1OC(C)=O` (stereo unspecified), the Potency entry was “inactive”.

On to `O=C(O)c1ccc(O)cc1O`, for which the Potency entry is “inactive”.

Take `O=C(O)/C=C/c1ccccc1`: the Potency result is “inactive”.

Turning to `COc1ccc(C(=O)c2cccc(O)c2)c(OC)c1`, the Potency entry is “inactive”.

For the compound `CCN1C(=O)c2ccccc2C1Nc1ccc(OCCN2CCCCC2)cc1` (stereo unspecified), the Potency result was “inactive”.

On to `CCC(=O)CC`, for which the Potency entry is “inactive”.

With `CC(C)CCCCCCCCCCCCCCC(=O)O`, the Potency result is “inactive”.

Regarding `F[Si-2](F)(F)(F)(F)F`, the Potency entry is “inactive”.

With `CC(C)(c1cc(Br)c(OCC(Br)CBr)c(Br)c1)c1cc(Br)c(OCC(Br)CBr)c(Br)c1` (stereo unspecified), the Potency result was “inactive”.

`CC12CCC(C(=O)C1=O)C2(C)C` (stereo unspecified): the Potency entry is “inactive”.

For the compound `COC(=O)c1ccc(C)cc1C1=NC(C)(C(C)C)C(=O)N1` (stereo unspecified), the Potency result was “inactive”.

Take `CO[Si](CCCNCCC[Si](OC)(OC)OC)(OC)OC`: the Potency entry was “inactive”.

With `COC(/C=C(\C)CCC=C(C)C)OC`, the Potency entry is “inactive”.

In the case of `O=C(c1ccc(Cl)cc1)c1ccc(Cl)cc1`, the Potency result is “inactive”.
